# Bioassay records from PubChem.
# KAT2A inh: blocks human GCN5L2 histone acetyltransferase; Q92830; GCN5L2 HAT assay, ThioGlo1 CoA-SH fluorescence; Potency, µM (titrated, usually from 58.9 µM), for inactives: at the highest dose activity change, negative = inhibition, actives largely listed as inhibitors; 390,000 compounds, 0.21% hits
#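 Compounds, pin-transferred from DMSO stocks, meet 20nM GCN5L2 for 15 min before the reaction begins with H3(1-25) peptide (75uM) and acetyl-CoA (70uM). Thiol-reactive ThioGlo1 reports CoA release over 20 min at room temperature.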
# VDR inhibitor: inhibitors of human vitamin D receptor; P11473; VDR-SRC2-3 peptide fluorescence polarization, 2 h; Potency, µM, for the others: max response, negative = inhibition, most hits filed as inhibitors; 400,000 compounds, 0.93% hits; AID 504847
#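 Fluorescence polarization assay of small-molecule disruption of VDR binding to coregulator peptide SRC2-3. Compounds and controls pin-transferred, then read after 2 h incubation at ambient room temperature.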
# TDP1 cell noCPT: qHTS for Inhibitors of human tyrosyl-DNA phosphodiesterase 1 (TDP1): qHTS in cells in absence of CPT; 420,000 compounds, 15% hits; Potency, µM (titrated, usually from 46.2 µM), for the others: at the top dose activity change, negative = growth inhibition, actives largely listed as inhibitors; AID 686978, 2013; DT40 Tdp1-/- hTDP1 cells, no CPT, ATP luminescence, 48 h; further: nearly all actives have a fitted effect of over 55% in size
#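 Chicken DT40 Tdp1-/- cells stably complemented with human TDP1 were seeded at 400 cells/well with DMSO in place of 20 nM camptothecin. After compound pinning, cells grew at least 48 hr at 37 °C; viability read by CellTiter-Glo luminescence.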
# DT40 TDP1 CPT: DT40-hTDP1 cell growth loss with CPT; Potency, µM (highest dose often 46.2 µM), without a hit: at the highest dose activity change, negative = growth inhibition, actives largely listed as inhibitors; chicken DT40 Tdp1-/-;hTDP1 cells + 20 nM CPT, ATP luminescence, 48 h; 420,000 compounds, 12% hits; further: nearly all actives have a fitted effect of over 55% in size
#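 Cell growth measured by CellTiter-Glo luminescence after a minimum 48 h, 37 C compound exposure with 20 nM CPT in Tdp1-knockout DT40 cells stably expressing hTDP1, seeded 400/well; qHTS titration format.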
# PLK1 PBD inh: PLK1 (human) polo-box domain binding inhibition. P53350. Plk1 PBD binding of FITC phosphopeptide, fluorescence polarization. Potency, µM, for the others: max response, negative = inhibition, most hits filed as inhibitors. 360,000 compounds, 2.8% hits. AID 720504; further: series mostly up to about 57 µM; nearly all actives have a fitted effect of over 65% in size
# Target sequence (P53350 whole entry, looked up, the tested form may be a part): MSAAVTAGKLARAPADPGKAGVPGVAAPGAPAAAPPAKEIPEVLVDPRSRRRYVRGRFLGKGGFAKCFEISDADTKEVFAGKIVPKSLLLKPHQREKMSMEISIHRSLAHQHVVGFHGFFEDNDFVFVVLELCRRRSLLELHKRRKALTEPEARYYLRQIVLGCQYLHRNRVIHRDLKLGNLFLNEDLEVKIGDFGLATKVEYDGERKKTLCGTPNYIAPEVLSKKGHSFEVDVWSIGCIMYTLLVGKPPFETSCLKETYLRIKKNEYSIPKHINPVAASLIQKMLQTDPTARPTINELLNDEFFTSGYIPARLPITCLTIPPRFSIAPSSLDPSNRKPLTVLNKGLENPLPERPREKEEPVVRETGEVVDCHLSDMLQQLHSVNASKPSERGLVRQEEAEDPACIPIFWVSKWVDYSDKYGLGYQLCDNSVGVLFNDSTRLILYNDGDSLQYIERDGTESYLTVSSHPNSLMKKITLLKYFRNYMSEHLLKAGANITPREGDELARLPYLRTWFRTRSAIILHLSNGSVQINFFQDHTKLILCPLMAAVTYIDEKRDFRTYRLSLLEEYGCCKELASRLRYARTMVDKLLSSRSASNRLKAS
# TDP1 inh: blocks human tyrosyl-DNA phosphodiesterase 1; 350,000 compounds, 0.28% hits; Q9NUW8; Potency, µM (highest dose often 130 µM), for the others: at the top dose activity change, negative = inhibition, actives largely listed as inhibitors; recombinant TDP1, AlphaScreen DNA substrate cleavage; further: nearly all actives have a fitted effect of over 40% in size
#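 AlphaScreen read-out: signal falls as enzyme removes the 3' tyrosine-FITC from a 5'-biotinylated DNA oligo (15 nM, 5 min, RT). Enzyme was E. coli-made recombinant Tdp1 at 1 nM, exposed to compound for 15 min beforehand; beads 10 ug/ml, 10 min.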
# * marks the source's active call; other numbers are inactive results; ? = inconclusive; · = no result given; ! = repeats disagree; [ ] = another dose, or the depositor's remark. Most compounds without a hit are left out; they make up all but 18% or so of the library. The call rests on the fitted dose curve; in most records, active means well fitted curve in the direction sought with a large enough effect; inconclusive means small, poorly fitted or top-dose-only effect, or another doubt; inactive means no such curve, though single readings can be large; an effect the other way counts as inactive or inconclusive. On the % scale 0 is the no-effect control and ±100 the full control effect; potency means the concentration at half of the fitted maximal effect.
SMILES,KAT2A inh,VDR inhibitor,TDP1 cell noCPT,DT40 TDP1 CPT,PLK1 PBD inh,TDP1 inh
Cc1c([N+](=O)[O-])cc(C(=O)Nc2ccc(Cc3ccncc3)cc2)cc1[N+](=O)[O-],-10%,-11%,-18%,-12%,-16%,8%
Cc1cc(=O)n(-c2ccc3ccccc3n2)[nH]1,1%,-3%,21µM*,18µM*,-4%,10%
CC(=O)Nc1ccc(NC(=O)c2ccc3c(c2)N(Cc2cccc(Cl)c2)C(=O)c2ccccc2S3(=O)=O)cc1,-12%,2%,·,·,·,6%
CCc1nc2ccc(C(=O)NCCOc3ccc(OC)cc3)cn2c1N(C)Cc1nccn1C,·,·,-14%,-28%,3%,·
CCCNc1nc2c(c(=O)[nH]c(=O)n2C)n1CCc1ccccc1,-12%,-20%,-17%,1%,-2%,-1%
O=C(Nc1ccc(C#Cc2ccccc2)cc1)C1CC1,-5%,-11%,-16%,?,-10%,-2%
Cc1onc(-c2ccccc2)c1-c1csc(N/N=C/c2ccccc2)n1,-13%,3%,12µM*,?,0%,8%
CCC1CN(C(=O)NCc2cccc(OC)c2)c2cc(Cl)ccc2O1 (stereo not given),-13%,16%,?,15µM*,7%,5%
CC1(C(=O)NC2CCCC2)CCN1C(=O)Cc1ccc(-c2ccccc2)cc1 (stereo not given),·,·,23µM*,16µM*,-1%,·
COc1ccc2nc3ccccc3nc2c1NC(=O)c1ccc(Cl)cc1Cl,-6%,-13%,?,-16%,-22%,0%
CCc1ccc(-n2c(SCc3ccccc3C)nc3[nH]ncc3c2=O)cc1,-7%,-2%,21µM*,?,·,8%
O=S(=O)(NCCc1csc(-c2cccnc2)n1)c1ccc2c(c1)OCCO2,0%,-7%,-23%,?,-8%,3%
COc1ccc(N2CCN(Cc3cc(=O)oc4cc(C)c(Cl)c(C)c34)CC2)cc1,-14%,10%,9.2µM*,15µM*,-19%,2%
COc1cc(-c2ccno2)ccc1S(=O)(=O)N1CCN(c2ccc(C(C)=O)cc2)CC1,0%,5%,15µM*,?,·,5%
Cc1noc(C)c1-c1cc(N(C)Cc2ccco2)ncn1,?,32µM*,-10%,?,·,·
CCN1C(=O)[C@@H]2Cc3c([nH]c4ccccc34)C(c3ccc(OC)cc3)N2C1=S (stereo not given in full),-3%,-13%,15µM*,?,9%,·
Cc1ccc(/C([O-])=C(/C(=S)NCc2ccccc2)[n+]2cccc(CO)c2)cc1[N+](=O)[O-],-2%,-11%,-7%,-2%,?,4%
CC(C)c1nc2sc3c(=O)[nH]c(=S)[nH]c3c2c2c1CCCC2,-6%,71µM*,-4%,5%,24µM*,·
N#CC(c1ccc(F)cc1)c1ccc(C(=O)c2ccc(F)cc2)cc1 (stereo not given),-12%,-7%,21µM*,?,2%,0%
CC1=C(C(=O)N(C(C)C)C(C)C)CC(CC(=O)NC2CCCCC2)C(=O)N1CCC1=CCCCC1 (stereo not given),·,·,23µM*,?,-4%,·
CCCCC/C=C\C/C=C\C/C=C\CCCCC(=O)O,14µM*!,40µM*!,1%,-15%,?,-15%
COc1ccc(CCNC(=O)CCc2cn(Cc3ccc(C)cc3)c3ccccc23)c(OC)c1OC,-12%,2%,?,?,·,3%
CC(C)Oc1ccc(/C(O)=C2/C(=O)C(=O)N(CCN3CCNCC3)C2c2ccc(C(C)C)cc2)cc1 (stereo not given),-12%,17%,17%,7%,-3%,·
CC1(C)C2CCC(CN)C1C2 (stereo not given),·,·,2%,14%,-5%,·
CCc1ccc(CNC(=O)c2cnc3sc(N(CC)CC)nn3c2=O)cc1,-9%,3%,?,13µM*,·,-1%
SMILES,KAT2A inh,VDR inhibitor,TDP1 cell noCPT,DT40 TDP1 CPT,PLK1 PBD inh,TDP1 inh
CCc1ccc(N2CC(C(=O)Nc3ccc4c(c3)OCCO4)CC2=O)cc1 (stereo not given),0%,12%,-13%,-1%,-3%,-8%
COc1cc(OC)cc(-c2cc3nc(C)cc(N4CCN(C(=O)c5ccco5)CC4)n3n2)c1,-19%,·,·,·,·,5%
COc1ccccc1-c1cc2c(c(OC)c1)OCCN(CCC(C)c1ccc(C)o1)C2 (stereo not given),·,·,-13%,-14%[9.04 µM],·,·
O=C(c1ccc(Cl)cc1)c1ccc(OCC(O)CN2CCOCC2)cc1 (stereo not given),3%,-20%,16µM*,23µM*,-8%,4%
Cc1ccc(CCNC(=O)c2cc3c(-c4ccccc4F)nn(C)c3s2)cc1,-11%,-16%,?,-25%,·,4%
CCC(Oc1ccc(F)cc1)C(=O)Nc1cc(-c2ccc(C)cc2)no1 (stereo not given),-14%,4%,?,?,·,1%
Cc1cc(NC(=O)CCC(=O)N(CC(=O)NC2CCCC2)Cc2ccc(F)cc2)no1,-9%,-1%,-3%,-4%,1%,0%
Cc1ccc(N2CCN(C(=O)c3cc(-c4ccc(F)cc4)[nH]c3C)CC2C)cc1 (stereo not given),-27%,-5%,21µM*,?,6%,·
CCOC(=O)C1=C(CNCc2ccc(Cl)cc2)NC(=O)NC1c1ccccc1 (stereo not given),-15%,4%,?,-7%,·,6%
CC1CCN(CC(=O)Nc2cccc(C(=O)Nc3cccc(C(F)(F)F)c3)c2)CC1,-10%,8%,16µM*,?,0%,3%
CSc1cccc(NC(=O)CN2C(=O)COc3ccc(S(=O)(=O)N4CCC(C)CC4)cc32)c1,-15%,8%,?,?,·,3%
O=C(NCc1ccc(F)cc1)c1cccc2c1C(=O)c1ccc(N3CCOCC3)cc1S2(=O)=O,-19%,-26%,?,23µM*,?,-8%
